Experimental findings from PubChem BioAssay are described below.

The subject of test [1] is PRMT1 (protein arginine N-methyltransferase 1). The experiment in a line: PRMT1 binders on small-molecule microarrays, primary screen, biochemical, small-molecule microarray, 635 nm fluorescence (AID 1088).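 Also: binding of Prmt1 protein to compounds spotted on small-molecule microarray slides.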 The following applies: small-molecule microarray binding, higher = more signal.
A short description of test [2]: yeast growth modulation, basal conditions, primary screen, YJM789 clinical isolate, OD600, 24 h (AID 1089).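 Also: growth of clinical yeast isolate S. cerevisiae YJM 789 seeded 1000 cells per well; test concentration not given here.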 To be noted: S. cerevisiae YJM789 growth, higher = more signal, called active from +8 up or from −8 down.
A short description of test [3]: fission yeast growth modulation, primary screen, strain 972, OD600, 24 h, no modulator (AID 1090).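 Also: basal condition with compound alone and no growth modifier present; test concentration not given here.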 The following applies: S. pombe 972 growth, higher = more signal, called active from +8 up or from −8 down.
A short description of test [4]: S. cerevisiae growth modulation with rapamycin, primary screen, strain BY4716, OD600, 96 h (AID 1091). Also: test concentration not given here. To be noted: higher = more signal, called active from +8 up or from −8 down.
Test [5] concerns the target Torsin-1A-interacting protein 2 (Homo sapiens) (UniProt Q8NFQ8). The experiment in a line: LULL1 binders on small-molecule microarray, primary screen, cell lysate, human LULL1 lysate, 635/667 nm fluorescence (AID 1092).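 Also: probe is lysate of COS7 cells overexpressing human LULL1; score merges per-feature 667 nm fluorescence with signal-to-noise.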 The following applies: hLULL1 lysate binding, 635 nm fluorescence, higher = more signal.
Test [6] in a line: E. coli growth modulation, two-sided OD650, primary screen, E. coli filamentation project, strain DRC41, 24 h (AID 1093).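 Also: MC1000 strain lacking acrAB efflux and sulA so SOS filamentation is blocked; test concentration not given here.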 To be noted: OD650, 24 h, higher = more signal, called active from +8 up or from −8 down.
A short description of test [7]: small-molecule microarray binders of probe aLefty2, primary screen, biochemical, biotinylated probe, 635/667 nm fluorescence (AID 1094).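 Also: score merges spot fluorescence near 667 nm with spot signal-to-noise ratio.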 The following applies: higher = more signal.
Test [8] has as its system Noggin (protein binding on small-molecule microarray). The experiment in a line: Noggin binders on small-molecule microarray, primary screen, biochemical, 635/667 nm fluorescence (AID 1095).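 Also: score merges 667 nm feature fluorescence with signal to noise over triplicate slides.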 To be noted: 635 nm fluorescence, higher = more signal.
Test [9] addresses Neurogenic locus notch homolog protein 3 (Homo sapiens) (UniProt Q9UM47). The experiment in a line: NOTCH3 binders on small-molecule microarray, primary screen, biochemical, 635/667 nm fluorescence (AID 1096). To be noted: NOTCH3 binding, 635 nm fluorescence, higher = more signal.
The nature of test [10]: small-molecule microarray binders of probe aEGFR, primary screen, biochemical, biotinylated probe, 635/667 nm fluorescence (AID 1097).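 Also: probe is a biotinylated anti-EGFR antibody binding compounds printed on slides; score combines fluorescence near 667 nm and signal to noise of each spot.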 To be noted: higher = more signal.
Test [11] concerns Plasmodium falciparum Sir2 (PF13_0152, Sir2A). The test can be described thus: pfSir2 binders on small-molecule microarrays, primary screen, biochemical, small-molecule microarray, 635 nm fluorescence (AID 1098).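 Also: score merges spot fluorescence intensity with its signal-to-noise ratio.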 To be noted: small-molecule microarray binding, fluorescence 635 nm; higher = more signal.
Test [12] in a line: small-molecule microarray binders of probe aDKK1, primary screen, biochemical, biotinylated probe, 635/667 nm fluorescence (AID 1099).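 Also: score merges 667nm spot fluorescence with signal to noise across triplicate slides; reference of the scale not given here.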 To be noted: higher = more signal.
The nature of test [13]: small-molecule microarray binders of probe aCHRDL2, primary screen, biochemical, biotinylated probe, 635/667 nm fluorescence (AID 1100). To be noted: higher = more signal.
A short description of test [14]: splicing luciferase reporter signal modulators, primary screen, spliceosome inhibition project, cell-based, HEK293, splice +/- reporter (AID 1101).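 Also: HEK293 cells carrying a splicing-competent luciferase reporter gene; test concentration not given here.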 To be noted: luminescence, 24 h, higher = more signal, called active from +8 up or from −8 down. On the technique in general: A reporter such as luciferase makes a cellular process visible.
In test [15] the target is Fibroblast growth factor 10 (Homo sapiens) (UniProt O15520). The test can be described thus: FGF10 binders on small-molecule microarrays, primary screen, biochemical, small-molecule microarray, 635 nm fluorescence (AID 1102). To be noted: FGF10 binding, fluorescence 635 nm, higher = more signal.
Test [16] concerns glycogen synthase kinase-3 (GSK3A per assay name; protocol says GSK3B). The experiment in a line: GSK3 binders on small-molecule microarrays, primary screen, biochemical, small-molecule microarray, 635 nm fluorescence, GSK3A (AID 1103). Also: the record names both GSK3A and GSK3B. The following applies: small-molecule microarray binding, fluorescence 635 nm; higher = more signal.
For test [17], the target named is Epidermal growth factor receptor (Homo sapiens) (UniProt P00533). The test can be described thus: EGFR binders on small-molecule microarrays, primary screen, biochemical, small-molecule microarray, 635 nm fluorescence (AID 1104).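 Also: score merges 667 nm emission intensity with spot signal to noise over triplicate slides.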 The following applies: EGFR binding, higher = more signal.
In test [18] the target is Follistatin-related protein 3 (Homo sapiens) (UniProt O95633). The test can be described thus: FSTL3 binders on small-molecule microarrays, primary screen, biochemical, small-molecule microarray, 635 nm fluorescence (AID 1105).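 Also: score merges emission near 667 nm and signal to noise per printed spot across three slides.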 To be noted: FSTL3 binding, higher = more signal.
In test [19] the target is Dickkopf-related protein 1 (Homo sapiens) (UniProt O94907). The test can be described thus: DKK1 binders on small-molecule microarrays, primary screen, biochemical, small-molecule microarray, 635 nm fluorescence scan (AID 1106).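 Also: score merges emission near 667 nm with signal to noise over three replicate slides.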 To be noted: DKK1 binding, higher = more signal.
In test [20] the test system is Inhibin beta A chain (activin A). The experiment in a line: INHBA (activin A) binders on microarrays, primary screen, biochemical, small-molecule microarray, 635 nm fluorescence scan (AID 1107).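 Also: mouse activin A protein probed at 4.33 µg/mL on printed slides; score merges bound-protein fluorescence near 667 nm with spot signal-to-noise.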 To be noted: small-molecule microarray binding, higher = more signal.

The source made the active and inactive calls.

Epidermal growth factor receptor (Homo sapiens), sequence (P00533 whole entry, looked up): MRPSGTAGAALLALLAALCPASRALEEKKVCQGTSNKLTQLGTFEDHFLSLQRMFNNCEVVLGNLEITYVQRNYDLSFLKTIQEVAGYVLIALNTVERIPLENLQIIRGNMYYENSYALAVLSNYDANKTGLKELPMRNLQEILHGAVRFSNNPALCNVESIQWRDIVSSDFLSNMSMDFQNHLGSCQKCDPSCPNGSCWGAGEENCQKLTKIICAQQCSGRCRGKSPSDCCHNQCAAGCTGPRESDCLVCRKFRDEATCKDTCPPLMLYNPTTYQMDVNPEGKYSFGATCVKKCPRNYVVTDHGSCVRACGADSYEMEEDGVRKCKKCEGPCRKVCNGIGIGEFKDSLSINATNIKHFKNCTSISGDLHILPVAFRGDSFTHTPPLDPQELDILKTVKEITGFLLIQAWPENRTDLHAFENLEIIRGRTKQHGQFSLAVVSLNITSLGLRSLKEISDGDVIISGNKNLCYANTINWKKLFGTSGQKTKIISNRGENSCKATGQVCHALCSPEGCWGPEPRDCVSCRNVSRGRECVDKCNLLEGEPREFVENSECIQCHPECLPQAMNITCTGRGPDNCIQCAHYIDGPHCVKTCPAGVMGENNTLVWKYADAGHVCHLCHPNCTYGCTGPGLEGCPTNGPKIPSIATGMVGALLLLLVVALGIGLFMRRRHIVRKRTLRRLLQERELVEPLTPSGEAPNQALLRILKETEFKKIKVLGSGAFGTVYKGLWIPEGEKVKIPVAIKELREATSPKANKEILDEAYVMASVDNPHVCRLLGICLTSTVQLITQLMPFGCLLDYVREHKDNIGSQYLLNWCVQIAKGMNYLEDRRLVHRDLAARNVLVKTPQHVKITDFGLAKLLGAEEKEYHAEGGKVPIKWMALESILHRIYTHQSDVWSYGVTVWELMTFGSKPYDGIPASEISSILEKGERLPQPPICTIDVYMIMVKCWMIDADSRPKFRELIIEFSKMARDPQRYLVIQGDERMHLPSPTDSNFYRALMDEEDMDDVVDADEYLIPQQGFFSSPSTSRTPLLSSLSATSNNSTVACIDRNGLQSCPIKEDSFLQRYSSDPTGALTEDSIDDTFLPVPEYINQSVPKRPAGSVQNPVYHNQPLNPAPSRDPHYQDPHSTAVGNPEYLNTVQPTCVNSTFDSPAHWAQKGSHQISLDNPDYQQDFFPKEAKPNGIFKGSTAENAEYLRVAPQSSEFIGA
Neurogenic locus notch homolog protein 3 (Homo sapiens), sequence (Q9UM47 whole entry, looked up): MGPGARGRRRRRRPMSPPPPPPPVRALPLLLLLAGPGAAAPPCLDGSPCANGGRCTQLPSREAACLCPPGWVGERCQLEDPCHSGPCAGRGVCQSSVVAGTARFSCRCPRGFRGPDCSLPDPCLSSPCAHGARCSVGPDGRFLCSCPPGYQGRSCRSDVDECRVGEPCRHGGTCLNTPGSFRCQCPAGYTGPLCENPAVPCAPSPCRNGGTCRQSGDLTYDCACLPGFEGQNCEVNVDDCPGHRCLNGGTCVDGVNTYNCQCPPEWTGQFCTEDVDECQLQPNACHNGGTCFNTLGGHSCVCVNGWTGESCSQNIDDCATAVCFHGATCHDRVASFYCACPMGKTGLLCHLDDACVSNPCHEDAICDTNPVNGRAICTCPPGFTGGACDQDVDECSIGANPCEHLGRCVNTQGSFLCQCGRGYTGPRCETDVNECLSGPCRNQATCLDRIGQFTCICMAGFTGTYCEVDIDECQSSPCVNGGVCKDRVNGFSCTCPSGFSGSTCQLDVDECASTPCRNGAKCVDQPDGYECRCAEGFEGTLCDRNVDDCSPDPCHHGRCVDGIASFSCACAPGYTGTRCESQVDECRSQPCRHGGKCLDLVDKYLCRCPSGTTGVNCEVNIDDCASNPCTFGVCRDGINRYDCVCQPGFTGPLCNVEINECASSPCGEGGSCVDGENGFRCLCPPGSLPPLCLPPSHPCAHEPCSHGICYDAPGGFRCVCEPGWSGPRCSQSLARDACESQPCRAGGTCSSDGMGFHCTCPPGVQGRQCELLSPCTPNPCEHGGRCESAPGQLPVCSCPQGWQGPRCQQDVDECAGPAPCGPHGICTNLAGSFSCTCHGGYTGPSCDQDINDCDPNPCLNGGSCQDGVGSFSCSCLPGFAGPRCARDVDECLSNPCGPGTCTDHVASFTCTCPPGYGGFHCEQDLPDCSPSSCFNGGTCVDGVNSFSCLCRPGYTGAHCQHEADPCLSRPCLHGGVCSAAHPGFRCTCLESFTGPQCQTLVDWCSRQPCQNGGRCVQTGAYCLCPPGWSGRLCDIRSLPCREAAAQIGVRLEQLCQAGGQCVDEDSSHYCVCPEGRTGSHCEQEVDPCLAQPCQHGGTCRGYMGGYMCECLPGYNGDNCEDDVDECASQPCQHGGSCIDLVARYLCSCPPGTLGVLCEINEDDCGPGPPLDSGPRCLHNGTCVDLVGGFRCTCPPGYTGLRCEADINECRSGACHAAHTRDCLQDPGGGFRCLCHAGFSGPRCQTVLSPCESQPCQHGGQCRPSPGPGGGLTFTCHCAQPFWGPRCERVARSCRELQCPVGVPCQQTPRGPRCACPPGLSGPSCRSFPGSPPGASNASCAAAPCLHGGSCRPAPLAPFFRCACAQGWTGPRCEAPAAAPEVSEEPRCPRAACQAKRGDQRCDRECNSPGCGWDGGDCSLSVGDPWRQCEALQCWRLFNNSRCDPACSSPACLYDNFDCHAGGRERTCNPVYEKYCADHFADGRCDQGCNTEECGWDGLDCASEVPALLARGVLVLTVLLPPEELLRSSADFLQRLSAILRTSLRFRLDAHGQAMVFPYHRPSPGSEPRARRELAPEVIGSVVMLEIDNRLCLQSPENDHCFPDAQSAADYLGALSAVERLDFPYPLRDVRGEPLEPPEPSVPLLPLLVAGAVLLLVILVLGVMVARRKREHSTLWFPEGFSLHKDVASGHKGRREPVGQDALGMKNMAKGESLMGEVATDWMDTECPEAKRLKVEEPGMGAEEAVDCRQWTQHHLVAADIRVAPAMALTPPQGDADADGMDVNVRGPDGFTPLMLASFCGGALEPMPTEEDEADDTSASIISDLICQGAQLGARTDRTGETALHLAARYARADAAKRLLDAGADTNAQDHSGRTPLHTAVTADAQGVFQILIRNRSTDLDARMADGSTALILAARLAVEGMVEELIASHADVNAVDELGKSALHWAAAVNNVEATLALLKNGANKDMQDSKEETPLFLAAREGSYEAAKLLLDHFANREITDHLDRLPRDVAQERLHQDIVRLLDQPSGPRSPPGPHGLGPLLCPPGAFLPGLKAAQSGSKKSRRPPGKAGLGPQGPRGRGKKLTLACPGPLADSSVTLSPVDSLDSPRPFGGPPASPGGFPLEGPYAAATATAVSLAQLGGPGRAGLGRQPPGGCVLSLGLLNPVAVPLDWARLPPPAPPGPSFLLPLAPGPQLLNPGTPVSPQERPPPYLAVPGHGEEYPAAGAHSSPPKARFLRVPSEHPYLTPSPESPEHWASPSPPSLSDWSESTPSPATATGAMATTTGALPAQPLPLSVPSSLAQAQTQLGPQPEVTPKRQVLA
Torsin-1A-interacting protein 2 (Homo sapiens), sequence (Q8NFQ8 whole entry, looked up): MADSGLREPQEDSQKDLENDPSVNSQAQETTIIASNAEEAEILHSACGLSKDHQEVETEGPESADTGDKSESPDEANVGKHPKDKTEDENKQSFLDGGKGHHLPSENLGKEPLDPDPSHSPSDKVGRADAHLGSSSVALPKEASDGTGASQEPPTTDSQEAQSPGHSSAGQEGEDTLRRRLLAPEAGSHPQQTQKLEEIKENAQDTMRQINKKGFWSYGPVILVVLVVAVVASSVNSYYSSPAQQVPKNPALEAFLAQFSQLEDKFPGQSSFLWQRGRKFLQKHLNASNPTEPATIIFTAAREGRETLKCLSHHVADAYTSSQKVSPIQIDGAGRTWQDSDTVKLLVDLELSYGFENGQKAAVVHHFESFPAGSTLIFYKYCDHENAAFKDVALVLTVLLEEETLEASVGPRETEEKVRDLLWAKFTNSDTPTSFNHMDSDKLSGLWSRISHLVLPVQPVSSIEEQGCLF
Fibroblast growth factor 10 (Homo sapiens), sequence (O15520 whole entry, looked up): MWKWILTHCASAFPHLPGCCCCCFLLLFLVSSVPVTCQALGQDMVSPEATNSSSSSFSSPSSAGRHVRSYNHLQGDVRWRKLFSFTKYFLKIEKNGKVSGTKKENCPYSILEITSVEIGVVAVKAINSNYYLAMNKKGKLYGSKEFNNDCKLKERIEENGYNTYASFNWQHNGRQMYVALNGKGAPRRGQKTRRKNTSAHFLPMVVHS
Follistatin-related protein 3 (Homo sapiens), sequence (O95633 whole entry, looked up): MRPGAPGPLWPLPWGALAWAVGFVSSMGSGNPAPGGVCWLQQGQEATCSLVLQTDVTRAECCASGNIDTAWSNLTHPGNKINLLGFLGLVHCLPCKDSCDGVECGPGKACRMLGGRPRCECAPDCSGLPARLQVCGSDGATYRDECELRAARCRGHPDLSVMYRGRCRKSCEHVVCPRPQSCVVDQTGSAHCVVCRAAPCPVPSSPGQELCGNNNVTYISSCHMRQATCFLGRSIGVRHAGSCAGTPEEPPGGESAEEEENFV
Dickkopf-related protein 1 (Homo sapiens), sequence (O94907 whole entry, looked up): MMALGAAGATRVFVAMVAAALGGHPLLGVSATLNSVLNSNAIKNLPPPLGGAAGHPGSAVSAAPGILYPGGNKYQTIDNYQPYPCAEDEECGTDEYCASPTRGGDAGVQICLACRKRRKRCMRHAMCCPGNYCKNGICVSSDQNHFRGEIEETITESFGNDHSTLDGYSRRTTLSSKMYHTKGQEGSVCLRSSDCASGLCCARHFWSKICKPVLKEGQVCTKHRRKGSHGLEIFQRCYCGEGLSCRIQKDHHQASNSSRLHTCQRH

As to `O=C1O[C@H](c2ccccc2)[C@H](c2ccccc2)N2[C@H]1[C@@H](C(=O)O)[C@]1(C(=O)Nc3ccc(C#CC4=CCCCC4)cc31)[C@H]2c1ccc(O)cc1`, the composite z-score was 1.54 in [1]; 2.65 in test [5]; 0.0169 in test [7]; 0.653 in [8]; 0.966 in test [9]; -0.0353 in [10]. Further, the composite z-score was 1.37 in [11]; -0.0007 in [12]; 0.0645 in [13]; 1.06 in test [15]; 0.908 in [16]; 0.23 in test [17]. The values for the composite z-score in test [18], in test [19] and in test [20] were 0.844, 1.11 and 0.855, respectively. The z-score in test [2] is -0.206 (inactive); in [3], -0.113 (inactive); in [4], -0.776 (inactive); in [6] it was -0.911 (inactive); in [14], -0.824 (inactive).

In the case of `C=CCC(OC(C)=O)[C@@H]1[C@@H](N(Cc2ccc(-c3cccc(C(F)(F)F)c3)o2)C(=O)c2ccc(C)cc2)c2cc(OCCCO)ccc2N1C(=O)c1ccc2ccccc2c1` (stereo not given in full), the composite z-score in test [1] is 0.128; in test [5], 0.407; in test [7], -0.138; in test [8], 0.485; in test [9], 0.313; in test [10], -0.125. The composite z-score in [11] is 0.178; in test [12], -0.149; in test [13], 0.155; in test [15], 0.298; in test [16] it was -0.461; in test [17] it was -0.0161. Moreover, the composite z-score in test [18] came out at 0.443; in test [19], 0.217; in test [20], 1.01. Also, the z-score is 0.488 (inactive) in test [2]; 0.668 (inactive) in test [3]; 0.742 (inactive) in test [4]; 1.14 (inactive) in test [6]; -0.619 (inactive) in [14].

As to `COC(=O)c1cn(C[C@@H](Cc2ccccc2)NC(=O)N[C@H](CO)CCc2oc(C(C)=O)c(C(=O)OC)c2C(=O)OC)nn1`, the composite z-score in test [1] is 0.999; in test [5], 0.985; in test [7] it was -0.147; in [8], 0.921; in test [9] it was 1.06; in test [10], 0.084. Also, the composite z-score in test [11] was 0.741; in [12] it was 0.067; in test [13], -0.255; in test [15], 0.738; in [16] it was 0.895; in test [17], 0.452. In addition, the composite z-score in test [18] was 1.4; in test [19], 0.894; in test [20], -0.293. In addition, the z-score in test [2] is 0.0017 (inactive); in test [3], -0.814 (inactive); in [4] it was -0.338 (inactive); in [6] it was 1.01 (inactive); in [14], 0.138 (inactive).

For the compound `CCOC(=O)c1ccc(NC(=O)O[C@H]2[C@H](OC(=O)Nc3ccc4c(c3)OCO4)[C@H](OC(=O)Nc3ccc4c(c3)OCO4)[C@@H](OC)O[C@@H]2CO)cc1`, the composite z-score was 1.54 in test [1]; 3.1 in test [5]; 0.17 in [7]; 1.34 in [8]; 1.06 in test [9]; 0.251 in test [10]. In addition, the composite z-score in [11] worked out at 1.56; in test [12] it was 0.901; in test [13], 0.944; in [15] it was 1.33; in test [16] it was 1.33; in [17], 0.517. Moreover, the composite z-score in test [18] turned out to be 1.39; in test [19], 1; in test [20], 0.673. Also, the z-score in test [2] was 1.21 (inactive); in test [3] it was 1.57 (inactive); in test [4] it was 6.12 (inactive); in test [6] it was 0.62 (inactive); in test [14], 0.646 (inactive).

Turning to `CN(C)C(=O)[C@@]1(Cc2ccccc2CN=[N+]=[N-])N=C(c2ccc(OCCCO)cc2)O[C@H]1c1ccccc1CN=[N+]=[N-]`, the composite z-score in test [1] is 0.88; in [5] it was 2.6; in test [7], 0.514; in test [8] it was -0.586; in test [9] it was 0.456; in test [10], 0.424. Further, the composite z-score in [11] is 1.03; in test [12], 0.832; in test [13] it was 0.915; in test [15], 0.871; in test [16], -0.581; in test [17], -0.167. The values for the composite z-score in [18], in test [19] and in test [20] were -0.0464, -0.687 and 0.846, respectively. Moreover, the z-score is 0.733 (inactive) in test [2]; 1.19 (inactive) in [3]; 15.6 (active) in test [4]; 0.0474 (inactive) in [6]; 1.2 (inactive) in test [14].
